Test results: PubChem BioAssay AID1159580 (chemical genetic matrix, 2015)
The campaign covered roughly 5,500 compounds. About 2,000 (36%) were called active. Not shown: some 18% with an inconclusive outcome. No stated cut-off is given here; in the data, active means normalized growth mostly below about 0.91 (no sharp cut-off); inconclusive means no clear call, values can overlap the other calls; inactive means mostly above about 0.92. Some of the results follow.

Experiment: chemical genetic growth profiling, strain panel (AID 1159580);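 further: tested at 20 µM; growth read once vehicle control cultures reached saturation at 30 °C; 1 = growth at the plate median or of vehicle wells; lower values mean less growth of the strain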
Settings: growth OD

Measured: normalized growth

CC(=O)OCC1=C(C(=O)O)N2C(=O)[C@@H](NC(=O)CSc3ccncc3)[C@H]2SC1
inactive: S. cerevisiae deletion strains, locus YJR043C, strain POL32, active compounds read low 0.959 | S. cerevisiae deletion strains, locus YJR066W, strain TOR1, active compounds read low 0.987 | S. cerevisiae deletion strains, locus YKL009W, strain mrt4, active compounds read low 1 | S. cerevisiae deletion strains, locus YKL068W, active compounds read low 0.982 | S. cerevisiae deletion strains, locus YKL085W, strain MDH1 (second series), active compounds read low 0.975 | S. cerevisiae deletion strains, locus YKL085W, strain MDH1, active compounds read low 0.975 | S. cerevisiae deletion strains, locus YKL160W, strain elf1, active compounds read low 1.03 | S. cerevisiae deletion strains, locus YKR001C, strain vps1, active compounds read low 0.994 | S. cerevisiae deletion strains, locus YKR026C, strain gcn3, active compounds read low 1.03 | S. cerevisiae deletion strains, locus YKR091W, strain srl3, active compounds read low 1.02 | S. cerevisiae deletion strains, locus YLL001W, strain dnm1, active compounds read low 1.02 | S. cerevisiae deletion strains, locus YLL026W, active compounds read low 1.01 | S. cerevisiae deletion strains, locus YLL041C, strain sdh2, active compounds read low 1.02 | S. cerevisiae deletion strains, locus YLR027C, strain aat2, active compounds read low 1.02 | S. cerevisiae deletion strains, locus YLR039C, strain RIC1, active compounds read low 0.981 | S. cerevisiae deletion strains, locus YLR058C, strain SHM2, active compounds read low 0.985 | S. cerevisiae deletion strains, locus YLR102C, strain apc9, active compounds read low 0.988 | S. cerevisiae deletion strains, locus YLR113W, strain HOG1, active compounds read low 0.974 | S. cerevisiae deletion strains, locus YLR221C, strain rsa3, active compounds read low 1.03 | S. cerevisiae deletion strains, locus YLR258W, strain gsy2, active compounds read low 1.01 | S. cerevisiae deletion strains, locus YLR262C, strain YPT6 (second series), active compounds read low 1.07 | S. cerevisiae deletion strains, locus YLR262C, strain YPT6, active compounds read low 0.926 | S. cerevisiae deletion strains, locus YLR268W, strain sec22, active compounds read low 0.957 | S. cerevisiae deletion strains, locus YLR320W, strain mms22, active compounds read low 1 | S. cerevisiae deletion strains, locus YLR330W, strain CHS5, active compounds read low 0.98 | S. cerevisiae deletion strains, locus YLR342W, strain FKS1 (second series), active compounds read low 0.986 | S. cerevisiae deletion strains, locus YLR342W, strain FKS1, active compounds read low 1.03 | S. cerevisiae deletion strains, locus YLR357W, strain rsc2, active compounds read low 1.05 | S. cerevisiae deletion strains, locus YLR370C, strain arc18, active compounds read low 1.01 | S. cerevisiae deletion strains, locus YLR371W, strain rom2, active compounds read low 0.994 | S. cerevisiae deletion strains, locus YLR384C, strain iki3, active compounds read low 1.04 | S. cerevisiae deletion strains, locus YLR418C, strain cdc73, active compounds read low 1.05 | S. cerevisiae deletion strains, locus YML016C, strain PPZ1, active compounds read low 0.987 | S. cerevisiae deletion strains, locus YML032C, strain rad52, active compounds read low 0.992 | S. cerevisiae deletion strains, locus YML120C, strain ndi1, active compounds read low 1.03 | S. cerevisiae deletion strains, locus YML124C, strain tub3, active compounds read low 0.994 | S. cerevisiae deletion strains, locus YMR058W, strain fet3, active compounds read low 1.01 | S. cerevisiae deletion strains, locus YMR078C, strain ctf18, active compounds read low 0.987 | S. cerevisiae deletion strains, locus YMR125W, strain sto1, active compounds read low 1.02 | S. cerevisiae deletion strains, locus YMR129W, active compounds read low 1.02 | S. cerevisiae deletion strains, locus YMR205C, strain PFK2, active compounds read low 1.02 | S. cerevisiae deletion strains, locus YMR223W, strain ubp8, active compounds read low 1.01 | S. cerevisiae deletion strains, locus YMR231W, strain pep5, active compounds read low 1.01 | S. cerevisiae deletion strains, locus YMR263W, strain SAP30, active compounds read low 1 | S. cerevisiae deletion strains, locus YMR307W, strain GAS1, active compounds read low 0.972 | S. cerevisiae deletion strains, locus YNL067W, strain RPL9B, active compounds read low 1.01 | S. cerevisiae deletion strains, locus YNL071W, strain lat1, active compounds read low 1.01 | S. cerevisiae deletion strains, locus YNL183C, strain NPR1, active compounds read low 0.924 | S. cerevisiae deletion strains, locus YNL209W, strain ssb2, active compounds read low 1.02 | S. cerevisiae deletion strains, locus YNL233W, strain BNI4, active compounds read low 1.02 | S. cerevisiae deletion strains, locus YNL248C, strain rpa49, active compounds read low 1.02 | S. cerevisiae deletion strains, locus YNL250W, strain rad50, active compounds read low 0.99 | S. cerevisiae deletion strains, locus YNL271C, strain bni1, active compounds read low 1 | S. cerevisiae deletion strains, locus YNL298W, strain CLA4, active compounds read low 0.992 | S. cerevisiae deletion strains, locus YNL307C, strain MCK1, active compounds read low 0.993 | S. cerevisiae deletion strains, locus YNL322C, strain KRE1 (second series), active compounds read low 1.03 | S. cerevisiae deletion strains, locus YNL322C, strain KRE1, active compounds read low 0.997 | S. cerevisiae deletion strains, locus YNR049C, strain mso1, active compounds read low 1.02 | S. cerevisiae deletion strains, locus YNR052C, strain pop2, active compounds read low 0.991 | S. cerevisiae deletion strains, locus YOL012C, strain htz1 0.881 | S. cerevisiae deletion strains, locus YOL147C, strain pex11, active compounds read low 1 | S. cerevisiae deletion strains, locus YOR001W, strain rrp6, active compounds read low 1.04 | S. cerevisiae deletion strains, locus YOR061W, strain CKA2, active compounds read low 0.969 | S. cerevisiae deletion strains, locus YOR069W, strain VPS5, active compounds read low 0.985 | S. cerevisiae deletion strains, locus YOR070C, strain gyp1, active compounds read low 1.01 | S. cerevisiae deletion strains, locus YOR080W, strain dia2, active compounds read low 1.05 | S. cerevisiae deletion strains, locus YOR083W, strain WHI5, active compounds read low 1.05 | S. cerevisiae deletion strains, locus YOR106W, strain vam3, active compounds read low 1.05 | S. cerevisiae deletion strains, locus YOR136W, strain idh2, active compounds read low 0.983 | S. cerevisiae deletion strains, locus YOR144C, strain elg1, active compounds read low 0.985 | S. cerevisiae deletion strains, locus YOR184W, strain ser1, active compounds read low 0.995 | S. cerevisiae deletion strains, locus YOR231W, strain MKK1, active compounds read low 0.985 | S. cerevisiae deletion strains, locus YOR265W, strain rbl2, active compounds read low 1.02 | S. cerevisiae deletion strains, locus YOR270C, strain vph1, active compounds read low 1.07 | S. cerevisiae deletion strains, locus YOR290C, strain snf2, active compounds read low 0.998 | S. cerevisiae deletion strains, locus YOR316C, strain cot1, active compounds read low 0.981 | S. cerevisiae deletion strains, locus YPL051W, strain arl3, active compounds read low 1.04 | S. cerevisiae deletion strains, locus YPL078C, strain atp4, active compounds read low 1.05 | S. cerevisiae deletion strains, locus YPL106C, strain sse1, active compounds read low 1.02 | S. cerevisiae deletion strains, locus YPL240C, strain hsp82, active compounds read low 1.02 | S. cerevisiae deletion strains, locus YPL241C, strain CIN2, active compounds read low 0.988 | S. cerevisiae deletion strains, locus YPL256C, strain CLN2, active compounds read low 1.01 | S. cerevisiae deletion strains, locus YPR119W, strain clb2, active compounds read low 0.982 | S. cerevisiae deletion strains, locus YPR141C, strain kar3, active compounds read low 0.991 | S. cerevisiae deletion strains, locus YPR163C, strain tif3, active compounds read low 0.991 | S. cerevisiae deletion strains, locus YPR167C, strain met16, active compounds read low 1 | S. cerevisiae deletion strains, strain wtn01, active compounds read low 0.995 | S. cerevisiae strains, strain wild type, active compounds read low 0.982
